# Laboratory results from PubChem BioAssay (EPA / NIEHS).
# Results filed as inconclusive are left out. The source made the active and inactive calls. The calls were made as follows: active = hit-call score of the fitted dose curve at least 0.9, where 1 is the maximum; inconclusive = response in the unintended direction; inactive = score below 0.9.
# Experiments:
# [1] = biological target: human Caspase 5 (CASP5), CASP5 (gene 838) (UniProt P51878); test: NVS_ENZ_hCASP5: NovaScreen (NVS) Enzymatic Assay for human Caspase 5 (CASP5) (AID 2283137)
# How it was run: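 Recombinant E. coli-expressed human caspase 5 in a cell-free enzyme assay; fluorescence intensity read 2 hours after chemical dosing. Single-concentration duplicate screen at 25 uM, then concentration-response up to 50 uM for hits; DMSO negative control.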
# [2] = biological target: human Dual Specificity Protein Phosphatase 3 (DUSP3), DUSP3 (gene 1845) (UniProt P51452); test: NVS_ENZ_hDUSP3: NovaScreen (NVS) Enzymatic Assay for human Dual Specificity Protein Phosphatase 3 (DUSP3) (AID 2283152);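 also: phosphatase activity of recombinant human DUSP3 on a fluorogenic substrate without cells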
# How it was run: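 Cell-free assay with recombinant human DUSP3 and fluorogenic substrate, read by fluorescence intensity. Primary screen ran duplicate at 25 uM; actives followed up in concentration series; loss of signal versus DMSO scored.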
# [3] = biological target: human Esterase Plasma (ES), BCHE (gene 590) (UniProt P06276); test: NVS_ENZ_hES: NovaScreen (NVS) Enzymatic Assay for human Esterase Plasma (ES) (AID 2283157)
# How it was run: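 Esterase from human plasma, cell-free, colorimetric absorbance read 0.25 h after dosing. Screened at 25 uM in duplicate, with threshold-passing chemicals run in concentration-response up to 50 uM; loss of signal fitted versus DMSO.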
# [4] = biological target: human Matrix Metalloproteinase-9 (MMP9), MMP9 (gene 4318) (UniProt P14780); test: NVS_ENZ_hMMP9: NovaScreen (NVS) Enzymatic Assay for human Matrix Metalloproteinase-9 (MMP9) (AID 2283190);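 also: cell-free recombinant MMP9 protease activity read by fluorescent substrate signal; active means inhibition seen as loss of fluorescence signal versus DMSO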
# How it was run: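 Extracted enzyme, fluorescent substrate, 1 h post-dose read. Single conc 25 uM in duplicate, then concentration series for actives. Activity = signal loss relative to DMSO negative control.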
# [5] = biological target: human Beta-secretase (BACE), BACE1 (gene 23621) (UniProt P56817); test: NVS_ENZ_hBACE: NovaScreen (NVS) Enzymatic Assay for human Beta-secretase (BACE) (AID 2283140);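 also: hits are inhibitors that reduce fluorescent substrate signal versus DMSO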
# How it was run: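 Cell-free fluorescence-intensity assay of recombinant BACE1 expressed in SF9 cells, read 1 hour after dosing. Loss of signal indicates reduced protease activity, fitted relative to DMSO negative control. Primary screen at 25 uM in duplicate; actives followed in concentration series.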
# [6] = biological target: sheep Cyclooxygenase-1 (Cox1), PTGS1 (gene 443551) (UniProt P05979); test: NVS_ENZ_oCOX1: NovaScreen (NVS) Enzymatic Assay for sheep Cyclooxygenase-1 (Cox1) (AID 2283239);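 also: actives reduce cyclooxygenase activity so potencies are for inhibitors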
# How it was run: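 Absorbance read-out of cyclooxygenase activity in a cell-free preparation from sheep seminal vesicles, taken 0.66 hour after dosing. Initial testing was in duplicate at 25 uM, and confirmatory testing was run in concentration series.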
# [7] = biological target: human CYP2D6, CYP2D6 (gene 1565) (UniProt P10635); test: NVS_ADME_hCYP2D6: NovaScreen (NVS) CYP450-related Enzyme Activity (ADME) Assay for human CYP2D6 (AID 2283107)
# How it was run: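 Insect-cell recombinant enzyme + fluorogenic substrate, cell-free; 1 h incubation; fluorescence intensity readout. Acetonitrile = neg. ctrl/baseline. Single-point 10 uM, duplicate; follow-up concentration series.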
# [8] = biological target: Cytochrome P450 2C19 (Homo sapiens) (UniProt P33261); test: NVS_ADME_hCYP2C19: NovaScreen (NVS) CYP450-related Enzyme Activity (ADME) Assay for human CYP2C19 (AID 2283113);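 also: potency for inhibition seen as loss of fluorescent signal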
# How it was run: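 Fluorescence intensity was measured 1 hour after chemicals were added to insect-cell-derived recombinant CYP2C19 with fluorogenic substrate. Decreased signal versus acetonitrile control was taken as reduced enzyme activity; initial testing used 10 uM in duplicate.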
# [9] = biological target: human Matrix Metalloproteinase-2 (MMP2), MMP2 (gene 4313) (UniProt P08253); test: NVS_ENZ_hMMP2: NovaScreen (NVS) Enzymatic Assay for human Matrix Metalloproteinase-2 (MMP2) (AID 2283184)
# How it was run: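 Cell-free recombinant MMP2 activity with a fluorescent substrate, read 1 h after dosing. Primary screen in duplicate at 25 uM; actives then run in concentration series; loss of signal fitted versus DMSO.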
# [10] = biological target: sheep Cyclooxygenase-2 (Cox2), PTGS2 (gene 443460) (UniProt P79208); test: NVS_ENZ_oCOX2: NovaScreen (NVS) Enzymatic Assay for sheep Cyclooxygenase-2 (Cox2) (AID 2283231)
# How it was run: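 Colorimetric absorbance read-out of COX activity, taken 0.66 hour post-dosing, using native protein from sheep placenta. Single-concentration duplicate screen (25 uM), then singleton concentration-response up to 50 uM for actives.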
# [11] = biological target: human MAP Kinase-Activated Protein Kinase 2 (MAPKAPK2), MAPKAPK2 (gene 9261) (UniProt P49137); test: NVS_ENZ_hMAPKAPK2: NovaScreen (NVS) Enzymatic Assay for human MAP Kinase-Activated Protein Kinase 2 (MAPKAPK2) (AID 2283178)
# How it was run: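 Cell-free recombinant human MAPKAPK2 activity measured by fluorescence with electrophoretic mobility shift separation of substrate and product, 1 hr after dosing. Loss of signal versus DMSO; primary screen at 25 uM, concentration-response up to 50 uM.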
# [12] = biological target: Cytochrome P450 3A4 (Homo sapiens) (UniProt P08684); test: NVS_ADME_hCYP3A4: NovaScreen (NVS) CYP450-related Enzyme Activity (ADME) Assay for human CYP3A4 (AID 2283110)
# How it was run: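 Cell-free recombinant enzyme expressed in insect cells; fluorescent substrate turnover read after 0.33 h, acetonitrile as negative control. Primary screen in duplicate at 10 uM, actives then tested in concentration series.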
# [13] = biological target: human Phosphoinositide 3-kinase alpha (PI3Ka), PIK3CA (gene 5290) (UniProt P42336); test: NVS_ENZ_hPI3Ka: NovaScreen (NVS) Enzymatic Assay for human Phosphoinositide 3-kinase alpha (PI3Ka) (AID 2283196)
# How it was run: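 Fluorescence/mobility-shift readout of substrate conversion by recombinant enzyme, 1 h post-dosing. Primary screen in duplicate at 25 uM; actives (e.g. ≥30% inhibition) retested in singleton concentration-response, top concentration 50 uM.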
# [14] = biological target: guinea pig Opioid, Kappa 1 Receptor (OpiateK), OPRK1 (gene 100135587) (UniProt P41144); test: NVS_GPCR_gOpiateK: NovaScreen (NVS) G Protein-Coupled Receptor Assay for guinea pig Opioid, Kappa 1 Receptor (OpiateK) (AID 2283252);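 also: radioligand displacement from kappa opioid receptor in guinea pig cerebellar membranes; active means reduced radioligand binding relative to DMSO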
# How it was run: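 Guinea pig cerebellar membranes, radioligand displacement with filter-based scintillation counting, 2 h after dosing. Primary screen single concentration 25 uM in duplicate; actives retested in concentration series; loss of binding fitted versus DMSO.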
# [15] = biological target: rat CYP2C11, Cyp2c11 (gene 29277) (UniProt P08683); test: NVS_ADME_rCYP2C11: NovaScreen (NVS) CYP450-related Enzyme Activity (ADME) Assay for rat CYP2C11 (AID 2283118)
# How it was run: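 Cell-free recombinant rat enzyme with fluorescent substrate; readout 0.33 h after dosing, loss of signal versus acetonitrile control. Initial duplicate single-point at 10 uM; actives rerun in concentration series.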
# [16] = biological target: human CYP1A2, CYP1A2 (gene 1544) (UniProt P05177); test: NVS_ADME_hCYP1A2: NovaScreen (NVS) CYP450-related Enzyme Activity (ADME) Assay for human CYP1A2 (AID 2283102)
# How it was run: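 rec. hCYP1A2 (insect cells), cell-free; fluorogenic substrate; 0.5 h; FI read. Baseline = acetonitrile; signal loss = inhibition. 10 uM duplicate primary → conc. series for actives.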
# [17] = biological target: rat Constitutive Nitric Oxide Synthase (CNOS), Nos1 (gene 24598) (UniProt P29476); test: NVS_ENZ_rCNOS: NovaScreen (NVS) Enzymatic Assay for rat Constitutive Nitric Oxide Synthase (CNOS) (AID 2283236)
# How it was run: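 Enzyme activity in rat brain membrane preparation, read 1 h after dosing by filter-based radiometric scintillation counting. Primary screen in duplicate at 25 uM; actives (e.g., ≥30% inhibition) then run in concentration-response up to 50 uM.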
# [18] = biological target: human Vascular Endothelial Growth Factor Receptor 1 (VEGFR1), FLT1 (gene 2321) (UniProt P17948); test: NVS_ENZ_hVEGFR1: NovaScreen (NVS) Enzymatic Assay for human Vascular Endothelial Growth Factor Receptor 1 (VEGFR1) (AID 2283226)
# How it was run: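 Cell-free assay of recombinant human VEGFR1 kinase with substrate, measured 1 h after dosing; fluorescence with electrophoretic mobility-shift separation of substrate and product, referenced to DMSO; primary screen at 25 uM in duplicate, actives then run in concentration series.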
# [19] = biological target: guinea pig Leukotriene D4 Receptor (LTD4), CYSLTR1 (gene 100135514) (UniProt Q2NNR5); test: NVS_GPCR_gLTD4: NovaScreen (NVS) G Protein-Coupled Receptor Assay for guinea pig Leukotriene D4 Receptor (LTD4) (AID 2283248)
# How it was run: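 Radioligand displacement on guinea pig lung membranes, 1 h incubation, filtration and scintillation counting; DMSO as negative control. Duplicate 25 uM primary screen, then singleton concentration-response up to 50 uM.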
# guinea pig Opioid, Kappa 1 Receptor (OpiateK), OPRK1 (gene 100135587), sequence (P41144 whole entry, looked up): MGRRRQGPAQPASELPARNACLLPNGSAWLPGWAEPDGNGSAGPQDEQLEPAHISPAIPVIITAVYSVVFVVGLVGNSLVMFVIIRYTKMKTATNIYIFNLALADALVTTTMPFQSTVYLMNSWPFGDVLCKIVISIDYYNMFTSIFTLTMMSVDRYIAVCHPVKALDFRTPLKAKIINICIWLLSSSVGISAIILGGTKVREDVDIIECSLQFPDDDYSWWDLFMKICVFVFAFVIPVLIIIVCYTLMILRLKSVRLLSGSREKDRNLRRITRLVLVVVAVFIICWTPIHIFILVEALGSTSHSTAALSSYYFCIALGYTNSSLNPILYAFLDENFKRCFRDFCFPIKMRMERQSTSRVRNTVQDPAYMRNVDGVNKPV
# human Beta-secretase (BACE), BACE1 (gene 23621), sequence (P56817 whole entry, looked up): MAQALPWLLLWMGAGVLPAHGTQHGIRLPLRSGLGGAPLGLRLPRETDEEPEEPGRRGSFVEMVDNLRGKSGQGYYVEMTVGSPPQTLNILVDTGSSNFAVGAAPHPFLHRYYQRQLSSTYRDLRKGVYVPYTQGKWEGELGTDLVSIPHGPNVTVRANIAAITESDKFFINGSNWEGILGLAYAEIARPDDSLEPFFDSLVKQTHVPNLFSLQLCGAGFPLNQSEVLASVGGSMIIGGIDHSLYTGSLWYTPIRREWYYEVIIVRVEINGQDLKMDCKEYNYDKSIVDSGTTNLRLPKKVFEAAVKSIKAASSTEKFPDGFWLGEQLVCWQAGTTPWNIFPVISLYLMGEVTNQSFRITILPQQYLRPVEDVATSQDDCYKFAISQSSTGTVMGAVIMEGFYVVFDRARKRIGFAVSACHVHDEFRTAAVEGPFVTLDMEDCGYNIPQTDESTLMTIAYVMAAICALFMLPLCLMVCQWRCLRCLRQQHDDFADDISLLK
# sheep Cyclooxygenase-1 (Cox1), PTGS1 (gene 443551), sequence (P05979 whole entry, looked up): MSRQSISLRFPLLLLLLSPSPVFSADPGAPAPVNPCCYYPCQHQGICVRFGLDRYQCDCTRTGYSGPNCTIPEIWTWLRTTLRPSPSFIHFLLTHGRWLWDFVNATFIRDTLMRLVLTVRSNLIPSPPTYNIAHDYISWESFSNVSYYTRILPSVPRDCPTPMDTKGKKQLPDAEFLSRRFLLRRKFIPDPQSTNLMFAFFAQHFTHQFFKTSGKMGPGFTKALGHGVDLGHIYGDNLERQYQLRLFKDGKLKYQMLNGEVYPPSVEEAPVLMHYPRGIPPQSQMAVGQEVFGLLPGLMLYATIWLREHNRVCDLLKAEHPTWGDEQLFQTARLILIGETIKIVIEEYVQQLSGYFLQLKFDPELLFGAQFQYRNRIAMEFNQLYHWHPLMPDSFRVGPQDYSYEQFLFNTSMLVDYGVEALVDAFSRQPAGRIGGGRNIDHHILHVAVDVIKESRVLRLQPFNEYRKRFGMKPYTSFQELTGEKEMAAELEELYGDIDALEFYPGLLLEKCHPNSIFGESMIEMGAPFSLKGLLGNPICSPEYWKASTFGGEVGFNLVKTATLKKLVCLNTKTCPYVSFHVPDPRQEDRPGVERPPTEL
# human CYP2D6, CYP2D6 (gene 1565), sequence (P10635 whole entry, looked up): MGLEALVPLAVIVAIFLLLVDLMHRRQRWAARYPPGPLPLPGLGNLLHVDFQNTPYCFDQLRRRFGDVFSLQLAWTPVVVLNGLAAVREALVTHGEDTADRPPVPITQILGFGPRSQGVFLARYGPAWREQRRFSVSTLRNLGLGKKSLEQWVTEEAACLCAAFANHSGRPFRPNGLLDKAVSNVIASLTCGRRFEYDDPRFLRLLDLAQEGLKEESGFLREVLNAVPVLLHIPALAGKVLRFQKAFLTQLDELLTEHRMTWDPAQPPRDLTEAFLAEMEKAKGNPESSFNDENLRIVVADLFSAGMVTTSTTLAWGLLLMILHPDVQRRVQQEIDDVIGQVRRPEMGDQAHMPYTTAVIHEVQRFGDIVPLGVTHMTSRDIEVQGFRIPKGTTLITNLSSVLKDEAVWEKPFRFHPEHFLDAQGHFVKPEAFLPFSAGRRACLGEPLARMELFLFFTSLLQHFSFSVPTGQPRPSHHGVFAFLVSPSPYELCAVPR
# human Dual Specificity Protein Phosphatase 3 (DUSP3), DUSP3 (gene 1845), sequence (P51452 whole entry, looked up): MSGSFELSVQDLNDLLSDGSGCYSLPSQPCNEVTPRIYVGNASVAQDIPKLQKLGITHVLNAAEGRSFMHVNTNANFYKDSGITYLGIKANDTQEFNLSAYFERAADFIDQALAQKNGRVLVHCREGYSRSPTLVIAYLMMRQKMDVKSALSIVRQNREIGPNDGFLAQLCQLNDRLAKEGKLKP
# human Matrix Metalloproteinase-9 (MMP9), MMP9 (gene 4318), sequence (P14780 whole entry, looked up): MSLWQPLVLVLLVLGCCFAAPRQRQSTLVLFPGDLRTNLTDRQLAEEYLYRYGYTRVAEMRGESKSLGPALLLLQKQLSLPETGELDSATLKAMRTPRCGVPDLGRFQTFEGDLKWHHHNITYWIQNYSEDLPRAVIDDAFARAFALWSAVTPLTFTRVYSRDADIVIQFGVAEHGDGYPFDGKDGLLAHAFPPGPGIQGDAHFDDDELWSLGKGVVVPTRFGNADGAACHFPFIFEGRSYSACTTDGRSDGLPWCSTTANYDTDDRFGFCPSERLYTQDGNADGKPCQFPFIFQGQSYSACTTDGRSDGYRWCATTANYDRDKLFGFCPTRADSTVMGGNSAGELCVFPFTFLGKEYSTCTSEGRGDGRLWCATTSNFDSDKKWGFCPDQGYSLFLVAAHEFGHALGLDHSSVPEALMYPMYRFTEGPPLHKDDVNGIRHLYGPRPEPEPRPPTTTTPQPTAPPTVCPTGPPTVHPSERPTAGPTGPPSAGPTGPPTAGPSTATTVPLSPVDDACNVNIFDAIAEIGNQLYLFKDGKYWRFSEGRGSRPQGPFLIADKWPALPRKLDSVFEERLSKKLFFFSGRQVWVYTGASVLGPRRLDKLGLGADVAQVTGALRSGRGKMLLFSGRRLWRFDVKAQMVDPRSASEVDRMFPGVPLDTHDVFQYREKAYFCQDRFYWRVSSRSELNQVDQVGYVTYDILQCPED
# human Caspase 5 (CASP5), CASP5 (gene 838), sequence (P51878 whole entry, looked up): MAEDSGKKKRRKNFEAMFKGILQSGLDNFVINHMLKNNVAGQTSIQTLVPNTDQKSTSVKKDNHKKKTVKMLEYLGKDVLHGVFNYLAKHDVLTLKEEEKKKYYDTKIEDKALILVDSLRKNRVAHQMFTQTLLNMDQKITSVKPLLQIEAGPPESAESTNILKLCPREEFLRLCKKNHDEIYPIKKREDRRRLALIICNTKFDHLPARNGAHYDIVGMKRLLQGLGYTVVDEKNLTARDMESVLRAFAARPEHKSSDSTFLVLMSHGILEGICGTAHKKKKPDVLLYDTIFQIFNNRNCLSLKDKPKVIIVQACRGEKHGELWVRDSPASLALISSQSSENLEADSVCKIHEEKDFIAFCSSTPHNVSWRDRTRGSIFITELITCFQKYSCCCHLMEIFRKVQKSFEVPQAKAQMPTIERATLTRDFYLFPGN
# Cytochrome P450 3A4 (Homo sapiens), sequence (P08684 whole entry, looked up): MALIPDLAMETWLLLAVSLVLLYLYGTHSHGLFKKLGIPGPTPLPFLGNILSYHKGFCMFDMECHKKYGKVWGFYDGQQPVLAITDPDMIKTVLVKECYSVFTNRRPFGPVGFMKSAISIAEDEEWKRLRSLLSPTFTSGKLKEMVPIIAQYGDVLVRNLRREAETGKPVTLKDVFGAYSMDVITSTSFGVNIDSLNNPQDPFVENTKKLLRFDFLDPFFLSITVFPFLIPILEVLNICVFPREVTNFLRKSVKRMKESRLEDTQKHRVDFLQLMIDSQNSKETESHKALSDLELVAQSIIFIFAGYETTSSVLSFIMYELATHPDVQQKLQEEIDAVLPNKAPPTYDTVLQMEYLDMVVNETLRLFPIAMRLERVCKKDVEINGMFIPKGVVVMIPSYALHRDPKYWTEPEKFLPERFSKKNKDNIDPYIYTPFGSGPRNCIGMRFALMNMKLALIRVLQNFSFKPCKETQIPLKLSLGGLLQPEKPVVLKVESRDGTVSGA
# human Phosphoinositide 3-kinase alpha (PI3Ka), PIK3CA (gene 5290), sequence (P42336 whole entry, looked up): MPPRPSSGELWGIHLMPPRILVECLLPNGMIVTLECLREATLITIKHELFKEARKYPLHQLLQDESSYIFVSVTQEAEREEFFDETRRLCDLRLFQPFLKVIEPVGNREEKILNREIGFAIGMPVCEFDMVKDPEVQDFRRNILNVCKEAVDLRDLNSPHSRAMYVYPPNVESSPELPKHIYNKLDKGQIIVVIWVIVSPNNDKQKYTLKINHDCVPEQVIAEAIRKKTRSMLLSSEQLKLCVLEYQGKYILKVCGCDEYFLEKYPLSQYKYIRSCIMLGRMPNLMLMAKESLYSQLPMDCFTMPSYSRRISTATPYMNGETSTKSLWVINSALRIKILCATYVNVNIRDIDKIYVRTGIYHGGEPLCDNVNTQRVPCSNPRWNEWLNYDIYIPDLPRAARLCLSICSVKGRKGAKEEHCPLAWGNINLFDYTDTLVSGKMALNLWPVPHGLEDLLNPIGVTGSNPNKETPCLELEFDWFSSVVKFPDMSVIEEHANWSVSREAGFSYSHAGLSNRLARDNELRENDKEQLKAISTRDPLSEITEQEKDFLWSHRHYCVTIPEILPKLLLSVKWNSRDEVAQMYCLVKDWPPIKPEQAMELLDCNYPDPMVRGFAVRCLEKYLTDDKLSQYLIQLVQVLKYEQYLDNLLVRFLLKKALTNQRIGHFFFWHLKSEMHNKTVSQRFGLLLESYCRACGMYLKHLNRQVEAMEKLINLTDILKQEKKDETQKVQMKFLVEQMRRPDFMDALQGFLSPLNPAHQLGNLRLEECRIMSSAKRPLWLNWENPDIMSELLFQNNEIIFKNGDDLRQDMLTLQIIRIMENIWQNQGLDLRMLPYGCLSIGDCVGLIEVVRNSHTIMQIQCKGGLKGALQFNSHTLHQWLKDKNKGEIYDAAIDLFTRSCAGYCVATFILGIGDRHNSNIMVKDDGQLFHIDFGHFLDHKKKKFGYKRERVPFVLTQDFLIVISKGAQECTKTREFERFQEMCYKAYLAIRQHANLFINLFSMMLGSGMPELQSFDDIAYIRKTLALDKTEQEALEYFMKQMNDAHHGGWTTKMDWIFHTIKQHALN
compound,measurement,setting,value
Fc1ccc(Br)cc1,outcome,[1],inactive
same,AC50,[2],13.7 µM (active)
same,outcome,[3],inactive
CCOC(=O)/C=C\C(=O)OCC,outcome,[1],inactive
same,AC50,[2],14.7 µM (active)
C=C(C)OC(C)=O,AC50,[4],9.44 µM (active)
C=CCCCCCCCCC=O,AC50,[5],13.1 µM (active)
same,AC50,[4],5.07 µM (active)
same,outcome,[6],inactive
Cc1cc(C)n(CO)n1,outcome,[7],inactive
same,AC50,[8],4.01 µM (active)
CCN1CN(CC)CN(CC)C1,outcome,[9],inactive
same,outcome,[10],inactive
CCCCCCCO,AC50,[4],0.197 µM (active)
O=C(Oc1ccccc1)c1ccccc1C(=O)Oc1ccccc1,AC50,[4],9.17 µM (active)
c1ccc2sc(SSN3CCOCC3)nc2c1,AC50,[8],0.01 µM (active)
same,AC50,[2],1.39 µM (active)
Nc1ccc(C(=O)O)cc1,outcome,[11],inactive
CC(C)(CO)COC(=O)C(C)(C)CO,AC50,[4],9.37 µM (active)
C=CC(=O)OCC(C)OCC(C)OCC(C)OC(=O)C=C (centres undefined),outcome,[12],inactive
same,outcome,[13],inactive
CC(C)[N+](C)(CCOC(=O)C1c2ccccc2Oc2ccccc21)C(C)C,AC50,[7],0.741 µM (active)
same,AC50,[3],2.02 µM (active)
same,AC50,[14],11.1 µM (active)
CC1=C(O)C(=O)C(C)O1 (centres undefined),outcome,[12],inactive
same,outcome,[6],inactive
CO[Si](CCCS)(OC)OC,AC50,[1],25 µM (active)
same,AC50,[4],12.4 µM (active)
same,AC50,[13],39 µM (active)
CC(C)C(=O)OCCOc1ccccc1,AC50,[4],7.19 µM (active)
C=CC(=O)OCCCCCCCC(C)C,AC50,[8],1.67 µM (active)
COc1ccc(C(=O)/C(Br)=C\C(=O)O)cc1,AC50,[1],18.5 µM (active)
same,AC50,[5],39.1 µM (active)
same,AC50,[4],4.96 µM (active)
same,AC50,[6],25 µM (active)
Oc1c(Cl)cc(Cl)c(Cl)c1Cl,outcome,[12],inactive
same,outcome,[6],inactive
CCCCC(C=O)CC (centres undefined),AC50,[4],5.82 µM (active)
CCc1occc(=O)c1O,AC50,[7],3.97 µM (active)
same,AC50,[4],6.98 µM (active)
same,AC50,[6],0.243 µM (active)
CCOC(=O)C1=NOC(c2ccccc2)(c2ccccc2)C1,AC50,[8],1.8 µM (active)
same,outcome,[15],inactive
same,outcome,[1],inactive
same,AC50,[4],2.32 µM (active)
Cc1c(O)cccc1O,outcome,[12],inactive
same,AC50,[4],25.5 µM (active)
same,AC50,[6],5.06 µM (active)
Cc1ccc([N+](=O)[O-])cc1N,outcome,[16],inactive
same,AC50,[8],4.92 µM (active)
same,AC50,[17],7.96 µM (active)
C=CC(=O)NC(C)(C)C,AC50,[2],13.6 µM (active)
COC(OC)(C(=O)c1ccccc1)c1ccccc1,AC50,[5],43.1 µM (active)
same,outcome,[6],inactive
same,AC50,[14],13.6 µM (active)
CC(C)CCCCCOC(=O)CS,AC50,[2],25 µM (active)
same,AC50,[4],5.63 µM (active)
OCCCc1ccccc1,outcome,[4],inactive
Cc1ccc(S(=O)(=O)N=C=O)cc1,AC50,[4],7.22 µM (active)
Nc1cccc(N)n1,outcome,[18],inactive
C=C(C)C1CC=C(C)CC1 (centres undefined),AC50,[10],19.3 µM (active)
CN1CCN(C)CC1,outcome,[19],inactive
CC1=CC=C(C(C)C)CC1,outcome,[14],inactive
CCOC(=O)C1=NN(c2ccc(Cl)cc2Cl)C(C)(C(=O)OCC)C1 (centres undefined),AC50,[14],14.3 µM (active)
